The values below come from PubChem BioAssay AID431 (Sanford-Burnham Center for Chemical Genomics, 2006).

In all, about 63,000 compounds went through this assay and about 1,100 (1.7%) were called active. This is one part of a sample in which actives are shown more often than they occur. Measured potencies and affinities stand elsewhere. Values without a mark were called inactive.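 Rule for the calls: active = compounds whose percent cytotoxicity in the single-dose primary screen, scaled between solvent and toxic-drug controls, exceeds 50; inactive = the rest.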

The assay can be described thus: cytotoxicity in KRAS-transformed pancreatic duct cells, primary screen, cell-based, fluorescence, HTS (AID 431).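 Note: 0% = DMSO solvent wells and 100% = doxorubicin-treated wells.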 Particulars: HPDE-C7K KRASV12 cells, Alamar Blue viability, 48 h; at 10 µM; active compounds read high. On the technique in general: Alamar Blue is a resazurin reagent that responds to reducing activity.
For `CCn1c(COc2ccccc2)nnc1SCC(=O)C(C)(C)C`, the cytotoxicity was 16.4%.
As for `CN1CCCC(OC(=O)c2cc(Cl)ccc2Cl)C1` (configuration not stated), the figure is -23.9%; as for `COc1cccc(C(=O)Nc2ccc(-c3nc4ccccc4o3)c(O)c2)c1`, 24.7%; as for `CC1CC(C)CN(C(=O)Cn2c(=O)n(CCCCC(=O)NC3CCCC3)c(=O)c3ccccc32)C1` (configuration not stated), -3.9%.
In the case of `Cn1c(NCc2ccco2)nc2c1c(=O)n(Cc1ccc(Cl)c(Cl)c1)c(=O)n2C`, the cytotoxicity is 8.9%.
As for `Cn1nnnc1SCCNC/C=C/c1ccccc1`, the figure is 14.4%; as for `Cc1ccccc1NC(=O)N1C2CCCC1CC(NC(=O)C1CC1)C2` (configuration not stated), 54.6% (active); as for `CCOC(=O)c1c(N)sc(C(=O)N2CCOCC2)c1C`, -10.1%.
`N#Cc1nc(-c2cccs2)oc1NCc1ccccc1`: the cytotoxicity is 3.2%.
In the case of `Cc1nn(-c2nc3ccccc3s2)c(N)c1-c1ccccc1` it was 5.2%; in that of `COc1cccc(C(=O)CSc2nnc(CNc3nc(-c4ccccc4)cs3)n2C)c1`, -0.3%.
As for `O=C(c1ccc(COc2ccccc2Cl)o1)N1CCN(Cc2ccc3c(c2)OCO3)CC1`, the figure is 65.1% (active); as for `CCC(C)(C)NC(=O)C(c1ccccc1F)N(Cc1ccco1)C(=O)Cn1nnc2ccccc21` (configuration not stated), -4.3%.
In the case of `O=C(CSCc1ccccc1)Nc1nccs1` it was -4.5%; in that of `O=S(=O)(c1ccc(Nc2ccc3c(c2)OCO3)nc1)N1CCOCC1`, -0.1%.
Take `CCc1nnc(NC(=O)CSc2nc3c(cc2C#N)CCCC3)s1`: the cytotoxicity was 8.4%.
In the case of `COc1ccc(C2C3=C(CCCC3=O)Nc3nc(SCc4ccccc4)nn32)cc1OC` (configuration not stated) it was -8.6%.
As for `COCCN(C(=O)Cc1cccs1)c1nnc(-c2ccncc2)s1`, the figure is -16.9%; as for `N#Cc1nc(-c2ccc(F)cc2)oc1N1CCCC1`, 3.4%; as for `COc1cccc(-c2nnc(NC(C)=O)o2)c1`, 9.5%.
In the case of `Cc1nc(NC(=O)c2csc3ccccc23)sc1C` it was 2.8%; in that of `CC(C)(C)c1ccc(C(=O)CCCSC2=C(C#N)C(c3ccco3)C3=C(CCCC3=O)N2)cc1` (configuration not stated), 18.5%.
In the case of `O=C(NCc1ccc2c(c1)OCO2)c1cccc(Cl)c1`, the cytotoxicity is 3.6%.
In the case of `CN1CCCN(C(c2ccccc2)c2ccc(Cl)cc2)CC1` (configuration not stated) it was 51% (active); in that of `CSc1nc2cc(Cl)ccc2s1`, -3.5%; in that of `COc1cccc(CNc2nc3ccccc3n2CCN2CCCCC2)c1`, -17.7%.
`COC(=O)c1sc(NC(=O)C2CCCO2)c(C(=O)OC)c1C` (configuration not stated): the cytotoxicity was 19.4%.
As for `Cc1cc(S(=O)(=O)N2CCC(NC(=O)C34CC5CC(CC(C5)C3)C4)CC2)ccc1-n1cnnn1`, the figure is -5.5%.
For `O=C(Nc1ccccc1F)C1CCCN(S(=O)(=O)c2cccc3cccnc23)C1` (configuration not stated), the cytotoxicity was 7%.
As for `CCOc1ccc(-n2c(Cc3cc(=O)[nH]c(=O)[nH]3)nnc2SC(C)C)cc1`, the figure is -20.5%; as for `O=C(Nc1nnc(C2CC2)o1)c1ccc(S(=O)(=O)N2CCCc3ccccc32)cc1`, 60.6% (active); as for `O=C(c1cccc(F)c1)N1CCN(c2cccc(Cl)c2)CC1`, 26.8%.
As for `C=CCn1c2ccccc2c2nnc(SCCCn3c(=O)[nH]c4ccccc43)nc21`, the figure is 68.6% (active); as for `c1ccc(-c2noc(CN3CCN(C(c4ccccc4)c4ccccc4)CC3)n2)cc1`, -6.9%; as for `O=C(CN1CCN(c2ccccc2)CC1)Nc1cccc(C(F)(F)F)c1`, 4.9%.
In the case of `CC(C)c1nc(N2CCN(C(=O)c3ccco3)CC2)c2c3c(sc2n1)CCCC3`, the cytotoxicity was -14.3%.
As for `O=C(NCc1ccoc1)c1ccc(NC(=O)c2ccccc2Cl)cc1`, the figure is -12.8%; as for `CCC(C)(C)NC(=O)C(c1cccn1C)N(Cc1ccccc1)C(=O)Cn1nnc2ccccc21` (configuration not stated), -4.3%.
Regarding `Cc1ccc(S(=O)(=O)C(C#N)c2nc3ccccc3nc2N2CCCC2)cc1` (configuration not stated), the cytotoxicity is 34.2%.
In the case of `Clc1ccc2[nH]c3c(NCC4CCCO4)ncnc3c2c1` (configuration not stated) it was 57.6% (active); in that of `COC(=O)Cc1ccc(NC(=O)c2ccc(Br)o2)cc1`, 8.9%.
As for `C/C=C/Cn1c(N(C)Cc2ccccc2)nc2c1c(=O)[nH]c(=O)n2C`, the figure is 5.8%; as for `Cc1cc(C(=O)NCCCN2CCOCC2)n(-c2ccccc2)n1`, -11.4%; as for `COc1cccc(NC(=O)NCc2cccn2C)c1`, -7%.
As for `Cc1ccccc1C(=O)Nc1nnc(-c2ccc(F)cc2)o1`, the figure is 10.5%; as for `O=C(CCN1CCCC1)Nc1cccc(Br)c1`, 3.2%.
Turning to `CS(=O)(=O)c1ccc2nc(NC(=O)CC3CCCC3)sc2c1`, the cytotoxicity is -9%.
As for `O=C(CSc1ncc(-c2ccc(F)cc2)n1Cc1ccco1)Nc1ccc2c(c1)OCO2`, the figure is 86.3% (active).
In the case of `C=CCNc1nnc(SC2CC(=O)N(c3ccc(OC)cc3)C2=O)s1` (configuration not stated) it was 77.3% (active); in that of `Cc1ccc(Cl)cc1N1CCN(C(=O)c2cn(C)c(=O)c3c2c2ccccc2n3C)CC1`, 110% (active).
In the case of `COc1ccccc1C1C=C(c2ccc(C)cc2)Nc2nnnn21` (configuration not stated) it was -8.9%; in that of `O=C(c1ccco1)N1CCN(C(=O)N2c3ccccc3Sc3ccccc32)CC1`, 74.4% (active).
Regarding `CCOC(=O)Cc1cc(=O)n(-c2nc3ccccc3s2)[nH]1`, the cytotoxicity was 79.8% (active).
As for `N#CCCN1CCN(S(=O)(=O)c2ccc(S(=O)(=O)N3CCCCCC3)cc2)CC1`, the figure is 0.7%; as for `CCOc1cccc(-c2nc3cc(C)ccc3o2)c1`, -4.3%.
As for `CCOC(=O)c1nn(-c2ccccc2)c(=O)c(C#N)c1C`, the figure is 0.8%; as for `COc1cc(C2C(C(C)=O)=C(O)C(=O)N2CCc2ccc(OC)c(OC)c2)ccc1O` (configuration not stated), 1.7%; as for `CSc1cccc(NC(=O)CSc2nc3ccccc3o2)c1`, -18.9%.
Regarding `CCOc1cc(S(=O)(=O)NCCN2CCOCC2)c(C)cc1C`, the cytotoxicity is -17.8%.
In the case of `O=C(O)CCN1Cc2ccccc2C1=O` it was -5.5%; in that of `COC(=O)C1=C(C)N(c2ccc(F)c(Cl)c2)C(=O)C1`, 0.2%.
Regarding `Cc1ccc(-c2cc(-c3ccccc3Cl)[nH]n2)c(O)c1`, the cytotoxicity is 59.5% (active).
As for `COc1ccc(-c2onc(C)c2-c2ccccc2)c(O)c1`, the figure is 15.1%.
`CCSc1nnc(NC(=O)C(C)(C(F)(F)F)C(F)(F)F)s1`: the cytotoxicity was -1.2%.
Take `Cc1cc(C(=O)CSc2nnc(NCc3ccccc3)s2)c(C)n1C`: the cytotoxicity is 65.2% (active).
With `CCOC(=O)Cn1c(=O)n(C2CCCC2)c(=O)c2ccccc21`, the cytotoxicity is -5.4%.
As for `O=C(NCc1ccco1)c1sc(=S)n2c1[nH]c(=O)c1ccccc12`, the figure is 81.4% (active); as for `CN1CCN(c2nc(-c3cccnc3)nc3ccccc23)CC1`, -10.1%.
As for `Cc1ccc(NC(=O)CC(O)(C(F)(F)F)C(F)(F)F)c(Br)c1`, the figure is -6.8%; as for `COCCOC(=O)c1c(C)oc2ccc(NS(=O)(=O)c3ccccc3)cc12`, 17.1%.
As for `Cc1ccc(S(=O)(=O)/C(C#N)=C/c2c(N3CCN(C)CC3)nc3ccccn3c2=O)cc1`, the figure is -0.5%; as for `Cc1ccc(C2CC(C(F)F)n3ncc(C(=O)Nc4cnn(Cc5ccccc5C)c4)c3N2)cc1` (configuration not stated), 21.9%.
On to `CCCCOC(=O)c1ccc(NC(=O)c2ccoc2C)cc1`, for which the cytotoxicity was 5%.
In the case of `CCCCn1nnnc1SCC(=O)Nc1ccc(C)cc1` it was -4.8%; in that of `CCOC(=O)N1CCN(Cc2nc(N)nc(Nc3ccc(Oc4ccccc4)cc3)n2)CC1`, 28%; in that of `Cc1ccccc1Cn1c(=O)n(CCCC(=O)NCc2ccco2)c(=O)c2ccccc21`, -20.6%.
As for `CN(C)c1ccc(CN2CCCC(O)C2)cc1` (configuration not stated), the figure is 4.1%.
Take `Cc1cc(=O)[nH]c(-n2nc(C)cc2C)n1`: the cytotoxicity is -16%.
For `CCn1c(SCC(=O)NCCc2ccc(F)cc2)nnc1-c1cccs1`, the cytotoxicity is 4.9%.
As for `O=C(Nc1ccc(S(=O)(=O)N2CCCc3ccccc32)cc1)C1CCCO1` (configuration not stated), the figure is 12.3%; as for `Cc1ccc(-c2csc3nc(C)n(-n4c(C)ccc4C)c(=O)c23)o1`, 10.3%.
With `COC(=O)C(NC(C)=O)(Nc1ccccc1)C(=O)OC`, the cytotoxicity was 27.5%.
On to `CC1CCCN(S(=O)(=O)c2ccc(C(=O)Nc3nnc(-c4ccccc4Cl)o3)cc2)C1` (configuration not stated), for which the cytotoxicity was 63.8% (active).
`O=C(Nc1cc(C(F)(F)F)ccc1N1CCOCC1)c1c(F)c(F)c(F)c(F)c1F`: the cytotoxicity was 69.9% (active).
As for `CCCOC(=O)CCCCC1SCC(NC(=O)OC)C1NC(=O)OC` (configuration not stated), the figure is 5.4%; as for `COc1ccc(-c2cc(C(F)F)n3ncc(C(=O)N4CCN(C(=O)c5ccco5)CC4)c3n2)cc1`, 5.6%; as for `COc1cc(C(=O)Nc2ccc(S(=O)(=O)N3CCCCC3C)cc2)cc(OC)c1OC` (configuration not stated), 0.7%.
In the case of `COc1cc(SC)ccc1C(=O)Nc1ccccc1C#N` it was 28.3%; in that of `O=C(O)Cc1nc2nc3c(c(=O)n2[nH]1)CCCC3`, 2%.
As for `CC(O)CCc1nc2ccc(C(=O)O)cc2[nH]1` (configuration not stated), the figure is -5.2%; as for `N#CC1=C(N)OC2=C(C(=O)CCC2)C1c1ccc(OC(=O)N2CCOCC2)cc1` (configuration not stated), -4.6%; as for `Cc1ccc(N2CC(C(=O)N3CCN(C(=O)c4ccco4)CC3)CC2=O)cc1` (configuration not stated), 52.5% (active).
On to `O=S(=O)(c1ccc(S(=O)(=O)N2CCCC2)cc1)N1CCCCCC1`, for which the cytotoxicity was -15%.
As for `CCCn1c(SCC(=O)NC(C)(C)C)nnc1C(C)C`, the figure is -5.9%; as for `Cc1ccc(-c2nnn(CC(=O)N(Cc3cccs3)C(C(=O)NC(C)(C)C)c3ccc(C)o3)n2)o1` (configuration not stated), 21.3%.
As for `COc1ccc(NC(=O)CNCCC2=CCCCC2)cc1`, the figure is -7.1%.
In the case of `CCCCc1c(C)nc(N)[nH]c1=O` it was 1.6%.
Regarding `Cc1nc(NC(=O)CSc2ccccc2N)sc1C`, the cytotoxicity was 3%.
As to `CC(C)(C)C(=O)Cn1c(NCCCO)nc2ccccc21`, the cytotoxicity is -18.5%.
In the case of `CCOC(=O)c1ccc(N=c2sc(C(=O)OC)cc(=O)n2C2CC2)cc1` it was 14.1%.
Turning to `CCc1cc(C(=O)Cc2ccc(F)cc2)c(O)cc1O`, the cytotoxicity was 50.9% (active).
As for `Cc1ccc(S(=O)(=O)c2c(C)nn(C(C)(C)C)c2OC(=O)c2cccs2)cc1`, the figure is 5%.
